Experimental data from the supplement of paper PMC10105736.
± gives the standard deviation of the averaged measurements.

How the values were obtained:
Experiment in all cases: MAPPIT interaction score (arbitrary units); higher = stronger binary interaction signal, active = hit call of the paper;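 active = MAPPIT score above the 99th percentile of random reference set scores in the same batch; inactive = at or below it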
CG9825 = conditions: MAPPIT configuration: N-C; pair source set: screen_4
CHES-1-like = conditions: MAPPIT configuration: N-C; pair source set: screen_4
Mf = conditions: MAPPIT configuration: N-C; pair source set: screen_3
mri = conditions: MAPPIT configuration: N-N; pair source set: screen_1
CROT = conditions: MAPPIT configuration: N-N; pair source set: Curagen_high_conf
CSN4 = conditions: MAPPIT configuration: N-C; pair source set: Lit-BM-16
Cog6 = conditions: MAPPIT configuration: N-N; pair source set: Finley_Y2H
Caf1-55 = conditions: pair source set: Lit-BM-16
Rph = conditions: MAPPIT configuration: N-C; pair source set: RRS
CanA1 = conditions: MAPPIT configuration: N-N; pair source set: Lit-BS-16
Caper = conditions: MAPPIT configuration: N-N; pair source set: DPIM
Cda5 = conditions: MAPPIT configuration: N-N; pair source set: Lit-BS-16
Cdc5 = conditions: MAPPIT configuration: N-N; pair source set: DPIM
Cdc50 = conditions: MAPPIT configuration: N-N; pair source set: DPIM
Cdlc2 = conditions: MAPPIT configuration: N-N; pair source set: Finley_Y2H
Chd64 = conditions: MAPPIT configuration: N-N; pair source set: RRS
CkIIalpha-i3 = conditions: MAPPIT configuration: N-C; pair source set: screen_3
Cnb = conditions: pair source set: Lit-BM-16
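Note: HEK293T cells with Epo stimulation, STAT-responsive firefly luciferase reporter, fold induction versus unstimulated cells divided by the larger fold induction of two negative controls lacking either bait or prey.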

B1: to (protein)
chain: MFAIAFAVVLCLLVSVDAKFPEDPKPCKYGDGECIMKLCNTLFSENSAEGDPGLNLMQLDPLKVDRMVISQGESSSPVGITLTFTDNLLYGIKDQRIVKVKGFGRDLTAKHEVKIVTKTFSLVGPYNIQGKVLILPISGTGQSNMTMVNVRAIVSFSGKPLVKNGETYLDVTDLKITMKPESSHYHFSNLFNGDKALGDNMNVFLNENSEAIYKETAKAIDRSFGKLYLGVVKGVFSKLPYAKFFADES
CG9825
  MAPPIT interaction score: 0.062 (inactive)

B2: CG8306 (protein)
chain: MASSPITDFYAGRNVFITGATGFVGVTIVEKLLRDVPNVGTLYLLMRAKKGKSVQERLEELKKNSVFDKFKELQLQSRLSKIVPIEGDVGLEHLGISPKDRQTLIDNVNVVFHSAATLDFFQSLKETTNINLRGTRRVVELCQQIKNLDALVHVSSAYVNAYLTKVEEKLYPAPEDPEKIIQLSETLNDDALKELEPKLLKDHPNTYTFTKHLAEHEVANVASKFPCGIVRPSMITAAWKEPIPGWTISKNGPQGFFMGASKGVLRRLPLDPSIIMDYIPIDVVVNGIITTGYYVNSLQAKNGGRPADLQIFHLTSSTYKPFRFELMTDKINSYLHDYPLNSAVWYPNLRLVKSLWVFRLSAILFHFIPAIILDLVTKIGGGRPILVRLHKNVWNSLNTLEKFIFTEWHFDSKRLLALSKTLNIVDKKKFFIDIGELAWDEYFSNTILGVRQYLSKEPIKNLEKARRKDKILLGLHVALQLSFWYGVFKLIVCLTGISTAKAALVLPVLYYLFGLL
CG9825
  MAPPIT interaction score: -0.0656 (inactive)

B3: Lasp (protein)
chain: MNKTCARCQKVVYPIEELKCLDKTWHKTCFKCTECGMTLNMKTYKGYNKMPYCEAHIPKAKATAIADTPELKRIAENTKIQSNVKYHADFEKAKGKFTQVADDPETLRIKQNTKHISNVAYHGDLEKKAAMEKQRGSAEVSDSSNESEYFSEQLAAEQFSQYAPTASPIPPAATTLHQQQQQLQHQQQQQYQQHQQQLQQQQHQHQHYLQQQQQTLPPPPIQHQQYNTAAITPTYQQLQQQQQQQQQQRAQQQQLHDPYAHYQQPQALRQQQQQQQQQQQQLLQQQAIKQASHLYPTATSQQQQMPPPQSPANPQQQALNSYNEMRSAILQNSHHPSGNSVDQYDQPQQQQHQPQQQSTNPTLVAAQQQQSHHSLLNNNASNGGISHSHHSNINNNGHGSQNQMLPPQMRRSAASVVAYDGNSKQQVAAGPGAAQNHLQQLYASPNYAAVTPSENSINVKQHASNGHMPNQQQQHVAGGSNIGKIADYDPLTDGPRVVPNAGRSSTTLVYSSEPRGNQGGNSVYPKRIGSVSDIDPANGIYGSLTAAEQAHQQQKHQQYYQQVQMMQQQEHPPQQQQMRQQPSYSSLQEKQSRQSTAMRVYRAIYDYEAQDVDEVSFREGDVIFEVESIDSGWMTGRVERTGKTGMLPANYVEQAVI
CHES-1-like
  MAPPIT interaction score: 0.887 (inactive)
Mf
  MAPPIT interaction score: 3.01 (inactive)
mri
  MAPPIT interaction score: 1.83 (inactive)

B4: Usp30 (protein)
chain: MESEKILMAAGVTVAAVVGAFVFWGPSGSRLRQRRGQIAGLHNFGLTCFLNTLLQAMAACPQFIAWLQLYNNASPDRKSLITSMLNTLEVVNGTHATLRGDPYSPGAVLRALNALGWVIPQEEHDAHELFHVLLTCLEEEAIRPQPLGCLSDALPTDNDDNSSLAGTATPVGGFRSFSSMAAGLGASQRIGDQPNRPSSAMLTDFLNMEYDESTSLQRLVRSEAHTPDSPASVCERDGNDRLGSVLLDAVSPGTPFGFPLVSNPDSLATPMLGGERSSRPRLPQSQQQQDEGLNRRVSSSCRSLERLHRGPGRVSIWSNMMPSQVAHPFQGAMGAQIVCNGCGSKSAVRYDKFDSITLNLPPQRRTGLSLGHLLSEYITSEDLSDVKCDSCNETTTHTKSVTFAKLPACLCIHVARTVWLPTGQVCKRKDYVHFPESLSMAPYSFVQPHLNSQAGTPWGSTMSLYSSSLPMNNGVGGGEGFGTMFPKNLYRLLAVVVHSGEANSGHFVTYRRGSLRNAHRWYYTSDTIVREVSIDEVLSVPAYLLFYDRGQQRQLNLR
CROT
  MAPPIT interaction score: 2.05 (inactive)

B5: CSN7 (protein)
chain: MTQDMLLGNEEPSKSKETFLEKFCVLAKSSTGAALLDVIRQALEAPNVFVFGELLAEPSVLQLKDGPDSKHFETLNLFAYGTYKEYRAQPEKFIELTPAMQKKLQHLTIVSLAIKAKSIPYALLLSELEIDNVRHLEDIIIEAIYADIIHGKLFQNTRILEVDYAQGRDIPPGYTGQIVETLQAWVNSCDSVSNCIEMQIKYANAEKSKRLINKERVEQDLINLKKVLKSQTSDSDESMQIDTHGPGTSGGLGQSELRKKPSKLRNPRSAAVGLKFSK
CSN4
  MAPPIT interaction score: 1.74 (inactive)
Cog6
  MAPPIT interaction score: -0.342 (inactive)

B6: Caf1-55 (protein)
chain: MVDRSDNAAESFDDAVEERVINEEYKIWKKNTPFLYDLVMTHALEWPSLTAQWLPDVTKQDGKDYSVHRLILGTHTSDEQNHLLIASVQLPSEDAQFDGSHYDNEKGEFGGFGSVCGKIEIEIKINHEGEVNRARYMPQNACVIATKTPSSDVLVFDYTKHPSKPEPSGECQPDLRLRGHQKEGYGLSWNPNLNGYLLSASDDHTICLWDINATPKEHRVIDAKNIFTGHTAVVEDVAWHLLHESLFGSVADDQKLMIWDTRNNNTSKPSHTVDAHTAEVNCLSFNPYSEFILATGSADKTVALWDLRNLKLKLHSFESHKDEIFQVQWSPHNETILASSGTDRRLHVWDLSKIGEEQSTEDAEDGPPELLFIHGGHTAKISDFSWNPNEPWIICSVSEDNIMQVWQMAENVYNDEEPEIPASELETNTA
Caf1-55; MAPPIT configuration: N-C
  MAPPIT interaction score: 2.19 (inactive)
Caf1-55; MAPPIT configuration: N-N
  MAPPIT interaction score: 1.84 ± 0.68
Rph
  MAPPIT interaction score: 2.27 (inactive)

B7: CanB (protein)
chain: MGNETSLPMDMCSNFDADEIRRLGKRFRKLDLDNSGALSIDEFMSLPELQQNPLVQRVIDIFDADGNGEVDFKEFIQGVSQFSVRGDKLSKLRFAFRIYDMDNDGYISNGELFQVLKMMVGNNLKDTQLQQIVDKTICFADKDEDGKISFDEFCSVVGNTDIHKKMVVDV
CanA1
  MAPPIT interaction score: -0.226 (inactive)

B8: Npc2a (protein)
chain: MLRYAVIACAALVVFAGALEFSDCGSKTGKFTRVAIEGCDTTKAECILKRNTTVSFSIDFALAEEATAVKTVVHGKVLGIEMPFPLANPDACVDSGLKCPLEKDESYRYTATLPVLRSYPKVSVLVKWELQDQDGADIICVEIPAKIQ
Caper
  MAPPIT interaction score: -0.361 (inactive)

B9: Cp36 (protein)
chain: MQLGLWFGILAIAATPLVSANYGPAGGHGHGHGHGQYLSGPNAGLEEYVNVASGGNQQAANQIASQAEIQPTPEEARRLGRVQAQLQALNADPNYQKLKNSEDIAESLAETNLASNIRQGKIKVVSPQFVDQHLFRSLLVPSGHNNHQVIATQPLPPIIVHQPGAPPAHVNSGPPTVVRGNPVIYKIKPSVIYQQEVINKVPTPLSLNPVYVKVYKPGKKIEAPLAPVVAPVYSQPREYSQPQGYGSAGAASSAAGAASSADGNAYGNEAPLYNSPAPYGQPNY
Cda5
  MAPPIT interaction score: 0.061 (inactive)

B10: LTV1 (protein)
chain: MVKGKKPYIDRKKAVTFHLVHRSQHDPLVTDENAPQRVLLEAAARQQKPKDPEPPTDPAQRQEELKKFGIHFDDDYDYMQHLKKRENDVVWEFMENPNQARKQKVQDSEKPGPAPKLMLPSSVFASEFEESEGMLNKAAPQTLRLDWDPDVVAALDSDCENEELEDDFVIQAMAEGDSDDEEWDDEDGEEQSDMDFDSDDLNEDENEDELMDRLAPLMRERRFDDEEVKSRFTEYSMSSSVIRRNEQLSLLDDRFEKFYATYDDPELGDLALEDIEGNWHQKHPVVMQCFQEFKKKDKGIEYNKEWDRERIEKYRNVVEGEEDPTEELVEYEVDDPKQKKWDCESILSTYSNIYNHPKVIDEPRRSRRSSASTNPAPIQIDPKTGLPTNVLRGGVDGQLTAKALANLADESPAATGPKSLCAKSVLSTLSVLSIRPKDETHEEKKERKRLLKDYRNERRIEKKANTEAFKEEKKRQTHVKINQRTNQQGASIV
Cdc5
  MAPPIT interaction score: 1.03 (inactive)

B11: CaBP1 (protein)
chain: MRQLASILLLAFVVGSVSAFYSPSDGVVELTPSNFDREVLKDDAIWVVEFYAPWCGHCQSLVPEYKKLAKALKGVVKVGSVNADADSTLSGQFGVRGFPTIKIFGANKKSPTDYNGQRTAKAIAEAALAEVKKKVQGVLGGGGGSSSGGSGSSSGDDVIELTEDNFDKLVLNSDDIWLVEFFAPWCGHCKNLAPEWAKAAKELKGKVKLGALDATAHQSKAAEYNVRGYPTIKFFPAGSKRASDAQEYDGGRTASDIVSWASDKHVANVPAPELIEIINESTFETACEGKPLCVVSVLPHILDCDAKCRNKFLDTLRTLGEKFKQKQWGWAWAEGGQQLALEESLEVGGFGYPAMAVVNFKKMKFSVLKGSFSKDGINEFLRDISYGRGHTAPVRGAKKPAIVSVDPWDGKDGQLPTEEDIDLSDIDLDKDEL
Cdc50
  MAPPIT interaction score: 0.0074 (inactive)

B12: Acp62F (protein)
chain: MTDMWSLKICACLGLLLLFKPIDSMGWQGPKVDCTANGTQTECPVACPETCEYSGNGPCVKMCGAPCVCKPGYVINERIPACVLRSDCPKDVVRKEDMLLGVSNFKCFSRNYNCS
Cdlc2
  MAPPIT interaction score: 2.6 (inactive)

B13: GstS1 (protein)
chain: MADEAQAPPAEGAPPAEGEAPPPAEGAEGAVEGGEAAPPAEPAEPIKHSYTLFYFNVKALAEPLRYLFAYGNQEYEDVRVTRDEWPALKPTMPMGQMPVLEVDGKRVHQSISMARFLAKTVGLCGATPWEDLQIDIVVDTINDFRLKIAVVSYEPEDEIKEKKLVTLNAEVIPFYLEKLEQTVKDNDGHLALGKLTWADVYFAGITDYMNYMVKRDLLEPYPALRGVVDAVNALEPIKAWIEKRPVTEV
Chd64
  MAPPIT interaction score: 0.058 (inactive)

B14: Timp (protein)
chain: MDLRKHLGLLTLLLVAVFAFYGRPADACSCMPSHPQTHFAQADYVVQLRVLRKSDTIEPGRTTYKVHIKRTYKATSEARRMLRDGRLSTPQDDAMCGINLDLGKVYIVAGRMPTLNICSYYKEYTRMTITERHGFSGGYAKATNCTVTPCFGERCFKGRNYADTCKWSPFGKCETNYSACMPHKVQTVNGVISRCRWRRTQLYRKCMSNP
CkIIalpha-i3
  MAPPIT interaction score: 0.0292 (inactive)

B15: Cpr47Eg (protein)
chain: MKFFIAFACLLAVALANEDANVLRAEQQVNVDGFAYAVELDNSVNVQQKGDLNGEEWVVKGSQSWTSPENVPVSIQYIADANGYQVVSANPPLPTPPPIPEAIQRSLEYIAAHPPSQ
Cnb; MAPPIT configuration: N-C
  MAPPIT interaction score: 1.11 (inactive)
Cnb; MAPPIT configuration: N-N
  MAPPIT interaction score: -0.0471 (inactive)
